Assay results published in PubChem BioAssay AID1159580 (chemical genetic matrix, 2015).
Out of some 5,500 compounds screened, about 2,000 (36%) were called active. Another 18% or so got no clear call; they are omitted. Cut-off read from the data, not from the text of the source: active = normalized growth mostly below about 0.91 (no sharp cut-off); inconclusive = no clear call, values can overlap the other calls; inactive = mostly above about 0.92. This is one part of the list.

Assay: chemical genetic growth profiling, strain panel (AID 1159580);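 note: tested at 20 µM; growth read once vehicle control cultures reached saturation at 30 °C; 1 = growth at the plate median or of vehicle wells; lower values mean less growth of the strain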
Conditions: growth OD
[1] = S. cerevisiae deletion strains, locus YAL013W, strain DEP1, active compounds read low
[2] = S. cerevisiae deletion strains, locus YAL040C, strain CLN3, active compounds read low
[3] = S. cerevisiae deletion strains, locus YCL061C, strain MRC1 (second series), active compounds read low
[4] = S. cerevisiae deletion strains, locus YDR363W, strain ESC2, active compounds read low
[5] = S. cerevisiae deletion strains, locus YER002W, strain NOP16, active compounds read low
[6] = S. cerevisiae deletion strains, locus YGR078C, strain PAC10, active compounds read low
[7] = S. cerevisiae deletion strains, locus YJR075W, strain HOC1, active compounds read low
[8] = S. cerevisiae deletion strains, locus YMR307W, strain GAS1, active compounds read low
[9] = S. cerevisiae deletion strains, locus YNL175C, strain NOP13, active compounds read low
[10] = S. cerevisiae deletion strains, locus YNL197C, strain WHI3, active compounds read low
[11] = S. cerevisiae deletion strains, locus YNL224C, strain SQS1, active compounds read low
[12] = S. cerevisiae deletion strains, locus YOR083W, strain WHI5 (second series), active compounds read low
[13] = S. cerevisiae deletion strains, locus YPL055C, strain LGE1, active compounds read low
[14] = S. cerevisiae deletion strains, locus YPL241C, strain CIN2, active compounds read low
[15] = S. cerevisiae deletion strains, locus YMR263W, strain SAP30, active compounds read low
[16] = S. cerevisiae deletion strains, locus YNL153C, strain GIM3, active compounds read low
[17] = S. cerevisiae deletion strains, locus YNL322C, strain KRE1, active compounds read low
[18] = S. cerevisiae deletion strains, locus YDR150W, strain NUM1, active compounds read low
[19] = S. cerevisiae deletion strains, locus YGR229C, strain SMI1, active compounds read low
[20] = S. cerevisiae deletion strains, locus YHR030C, strain SLT2, active compounds read low
[21] = S. cerevisiae deletion strains, locus YHR079C, strain IRE1, active compounds read low
[22] = S. cerevisiae deletion strains, locus YJL095W, strain BCK1, active compounds read low
[23] = S. cerevisiae deletion strains, locus YJR066W, strain TOR1, active compounds read low
[24] = S. cerevisiae deletion strains, locus YLR113W, strain HOG1, active compounds read low
[25] = S. cerevisiae deletion strains, locus YNL183C, strain NPR1, active compounds read low
[26] = S. cerevisiae deletion strains, locus YOR231W, strain MKK1, active compounds read low
[27] = S. cerevisiae deletion strains, locus YPL256C, strain CLN2, active compounds read low
[28] = S. cerevisiae deletion strains, locus YBR229C, strain ROT2, active compounds read low
[29] = S. cerevisiae deletion strains, locus YCL061C, strain MRC1, active compounds read low
[30] = S. cerevisiae deletion strains, locus YDL101C, strain DUN1, active compounds read low
[31] = S. cerevisiae deletion strains, locus YEL061C, strain CIN8, active compounds read low
[32] = S. cerevisiae deletion strains, locus YHR087W, strain rtc3, active compounds read low
[33] = S. cerevisiae deletion strains, locus YJR043C, strain POL32, active compounds read low
[34] = S. cerevisiae deletion strains, locus YLR039C, strain RIC1, active compounds read low
[35] = S. cerevisiae deletion strains, locus YLR058C, strain SHM2 (second series), active compounds read low
[36] = S. cerevisiae deletion strains, locus YLR085C, strain ARP6, active compounds read low
[37] = S. cerevisiae deletion strains, locus YLR262C, strain YPT6, active compounds read low
[38] = S. cerevisiae deletion strains, locus YML094W, strain GIM5, active compounds read low
[39] = S. cerevisiae deletion strains, locus YMR219W, strain ESC1, active compounds read low
[40] = S. cerevisiae deletion strains, locus YNL298W, strain CLA4 (second series), active compounds read low
[41] = S. cerevisiae deletion strains, locus YNR030W, strain Alg12, active compounds read low
[42] = S. cerevisiae deletion strains, locus YPR135W, strain CTF4, active compounds read low
[43] = S. cerevisiae strains, strain wild type, active compounds read low

Measured: normalized growth

CCCN(CCC)C1CCc2ccc(O)cc2C1 (centres undefined)
inactive: [1] 1.03 | [2] 1.1 | [3] 1.01 | [4] 1.01 | [5] 1.01 | [6] 0.993 | [7] 1 | [8] 1.02 | S. cerevisiae deletion strains, locus YNL128W, strain TEP1, active compounds read low 1.02 | [9] 1.01 | [10] 1.01 | [11] 0.995 | [12] 0.991 | [13] 1.02 | [14] 1.01

CCCN(CCC)[C@@H]1CCc2ccc(O)cc2C1
inactive: [1] 0.964 | [2] 1.03 | [3] 0.988 | [4] 0.989 | [5] 0.972 | [15] 0.983 | [8] 1.01 | [16] 0.978 | [9] 0.982 | [10] 0.982 | [11] 1.01 | [17] 0.978 | [12] 0.996 | [13] 0.988

CC[C@@H]1Cc2cc(O)ccc2C2=C1c1ccc(O)cc1C[C@H]2CC
inactive: [1] 1.01 | [3] 0.995 | [18] 0.996 | [4] 1.02 | [5] 1.02 | [19] 1.04 | [7] 0.991 | [10] 0.954 | [17] 0.993 | [13] 1.01
active: [2] 0.852 | [6] 0.777 | [9] 0.904 | [11] 0.643 | [12] 0.507

CC(=O)N[C@@H]1[C@@H](O)[C@H](O)[C@@H](CO)O[C@H]1O
inactive: [20] 0.993 | [21] 0.975 | [22] 0.995 | [23] 0.917 | [24] 0.993 | [25] 0.898 | [26] 0.99 | [27] 0.967

Cc1ccc(/C(C#N)=C2C=C/C(=N/O)C(Cl)=C\2Cl)cc1
active: [20] 0.631 | [37] 0.816 | [41] 0.877
inactive: [1] 0.953 | [28] 0.961 | [29] 0.965 | [30] 0.983 | [18] 0.963 | [31] 0.959 | [6] 0.975 | [32] 1 | [33] 1.01 | [7] 1 | [34] 0.865 | [35] 0.999 | [36] 0.825 | [38] 0.973 | [39] 0.991 | [15] 0.984 | [8] 0.721 | [16] 0.962 | [40] 0.885 | [17] 0.98 | [13] 0.949 | [14] 0.952 | [42] 0.681 | [43] 0.929

Cc1ccc(S(=O)(=O)/C(C#N)=N\O)cc1
inactive: [1] 0.989 | [28] 0.999 | [29] 1.01 | [30] 1.01 | [18] 1.02 | [31] 0.985 | [6] 0.997 | [19] 0.988 | [20] 0.948 | [32] 0.979 | S. cerevisiae deletion strains, locus YJL187C, strain SWE1, active compounds read low 0.987 | [33] 0.977 | [7] 1.03 | [34] 0.98 | [35] 0.997 | [36] 1.04 | [37] 0.984 | [38] 1.02 | [39] 1 | [15] 0.932 | [8] 1.12 | [16] 0.989 | [40] 0.977 | [17] 0.993 | [41] 0.998 | [13] 1.11 | [14] 1.02 | [42] 0.906 | [43] 0.971

COc1ccc(/C(C#N)=C2C=C/C(=N/O)C(Cl)=C\2)cc1
active: [24] 0.851
inactive: S. cerevisiae deletion strains, locus YAR019C, strain CDC15, active compounds read low 0.972 | S. cerevisiae deletion strains, locus YBL105C, strain PKC1, active compounds read low 0.975 | S. cerevisiae deletion strains, locus YBR135W, strain CKS1, active compounds read low 0.959 | S. cerevisiae deletion strains, locus YBR136W, strain MEC1, active compounds read low 0.954 | S. cerevisiae deletion strains, locus YBR160W, strain CDC28, active compounds read low 0.976 | S. cerevisiae deletion strains, locus YDL017W, strain CDC7, active compounds read low 0.984 | S. cerevisiae deletion strains, locus YDL028C, strain MPS1, active compounds read low 0.976 | [30] 0.971 | S. cerevisiae deletion strains, locus YDL108W, strain KIN28, active compounds read low 0.969 | S. cerevisiae deletion strains, locus YDL132W, strain cdc53, active compounds read low 0.948 | S. cerevisiae deletion strains, locus YDL214C, strain PRR2, active compounds read low 0.918 | S. cerevisiae deletion strains, locus YDR052C, strain DBF4, active compounds read low 0.966 | S. cerevisiae deletion strains, locus YDR054C, strain cdc34, active compounds read low 0.958 | S. cerevisiae deletion strains, locus YDR226W, strain ADK1, active compounds read low 0.955 | S. cerevisiae deletion strains, locus YDR477W, strain SNF1, active compounds read low 0.898 | S. cerevisiae deletion strains, locus YER123W, strain YCK3, active compounds read low 0.898 | S. cerevisiae deletion strains, locus YER133W, strain GLC7, active compounds read low 0.906 | S. cerevisiae deletion strains, locus YFL009W, strain cdc4, active compounds read low 0.962 | S. cerevisiae deletion strains, locus YFL029C, strain CAK1, active compounds read low 0.965 | S. cerevisiae deletion strains, locus YFR003C, strain YPI1, active compounds read low 0.97 | S. cerevisiae deletion strains, locus YFR019W, strain FAB1, active compounds read low 0.949 | S. cerevisiae deletion strains, locus YFR028C, strain CDC14, active compounds read low 0.948 | S. cerevisiae deletion strains, locus YGR040W, strain KSS1, active compounds read low 0.864 | S. cerevisiae deletion strains, locus YGR052W, strain FMP48, active compounds read low 0.925 | S. cerevisiae deletion strains, locus YGR092W, strain DBF2, active compounds read low 0.822 | [20] 0.879 | [21] 0.996 | S. cerevisiae deletion strains, locus YHR082C, strain KSP1, active compounds read low 0.937 | S. cerevisiae deletion strains, locus YHR205W, strain SCH9, active compounds read low 0.775 | S. cerevisiae deletion strains, locus YIL147C, strain SLN1, active compounds read low 0.968 | [22] 0.842 | S. cerevisiae deletion strains, locus YJL128C, strain PBS2, active compounds read low 0.942 | S. cerevisiae deletion strains, locus YJL157C, strain FAR1, active compounds read low 0.926 | S. cerevisiae deletion strains, locus YJR016C, strain ILV3, active compounds read low 0.954 | S. cerevisiae deletion strains, locus YJR066W, strain TOR1 (second series), active compounds read low 0.85 | [23] 0.887 | S. cerevisiae deletion strains, locus YKL048C, strain ELM1, active compounds read low 0.929 | S. cerevisiae deletion strains, locus YKL067W, strain YNK1, active compounds read low 0.932 | S. cerevisiae deletion strains, locus YKL101W, strain HSL1, active compounds read low 0.893 | S. cerevisiae deletion strains, locus YKL193C, strain SDS22, active compounds read low 0.964 | S. cerevisiae deletion strains, locus YKL203C, strain TOR2, active compounds read low 0.866 | S. cerevisiae deletion strains, locus YLR133W, strain CKI1, active compounds read low 0.913 | S. cerevisiae deletion strains, locus YLR403W, strain SFP1, active compounds read low 0.866 | S. cerevisiae deletion strains, locus YML070W, strain DAK1, active compounds read low 0.915 | S. cerevisiae deletion strains, locus YMR001C, strain CDC5, active compounds read low 0.959 | S. cerevisiae deletion strains, locus YMR205C, strain PFK2 (second series), active compounds read low 0.941 | S. cerevisiae deletion strains, locus YMR277W, strain FCP1, active compounds read low 0.967 | S. cerevisiae deletion strains, locus YNL006W, strain LST8, active compounds read low 0.985 | S. cerevisiae deletion strains, locus YNL020C, strain ARK1, active compounds read low 0.922 | S. cerevisiae deletion strains, locus YNL161W, strain CBK1, active compounds read low 0.973 | [25] 0.862 | S. cerevisiae deletion strains, locus YNL207W, strain RIO2, active compounds read low 0.961 | S. cerevisiae deletion strains, locus YNL222W, strain SSU72, active compounds read low 0.971 | S. cerevisiae deletion strains, locus YNL307C, strain MCK1 (second series), active compounds read low 0.874 | S. cerevisiae deletion strains, locus YOL078W, strain AVO1, active compounds read low 0.958 | S. cerevisiae deletion strains, locus YOL136C, strain PFK27, active compounds read low 0.894 | S. cerevisiae deletion strains, locus YOR061W, strain CKA2, active compounds read low 0.903 | S. cerevisiae deletion strains, locus YOR119C, strain RIO1, active compounds read low 0.87 | [26] 0.905 | S. cerevisiae deletion strains, locus YOR329C, strain SCD5, active compounds read low 0.985 | S. cerevisiae deletion strains, locus YPL031C, strain PHO85, active compounds read low 0.854 | S. cerevisiae deletion strains, locus YPL153C, strain RAD53, active compounds read low 0.899 | S. cerevisiae deletion strains, locus YPL204W, strain HRR25, active compounds read low 0.864 | S. cerevisiae deletion strains, locus YPL209C, strain IPL1, active compounds read low 0.977 | [27] 0.967 | S. cerevisiae deletion strains, locus YPR025C, strain CCL1, active compounds read low 0.977 | S. cerevisiae deletion strains, locus YPR106W, strain ISR1, active compounds read low 0.96 | S. cerevisiae deletion strains, locus YPR111W, strain DBF20, active compounds read low 0.942 | S. cerevisiae deletion strains, strain NNK1, active compounds read low 0.979 | S. cerevisiae deletion strains, strain TSCII, active compounds read low 0.959
